Hits are enriched below; roughly 8% of the tested compounds scored in any of these assays.
KB-V1 cytotox: KB-V1 MDR subline cytotoxicity; 400,000 tested, 3.4% active; Potency, µM (top dose mostly 46.1 µM), hits mostly cytotoxic; KB-V1 MDR cells viability, CellTiter-Glo, 72 h; further: on the % scale 0 is the no-effect control and ±100 the full control effect; nearly all actives have a fitted effect of over 60% in size
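KB-V1, DMEM (no phenol red) + 10% FBS; cpd pin-transferred, titration series; 72 h, 37 degrees C; CellTiter-Glo, luminescence. Data normalized, curve-fit.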
HT1080NT lethal: kills 2HG-producing HT-1080-NT fibrosarcoma cells. HT-1080-NT fibrosarcoma viability, CellTiter-Glo ATP luminescence, 48 h. Potency, µM (doses to about 46.1 µM), for inactives: at the top dose activity, negative = less viability, usual class: cytotoxic. 360,000 tested, 1.6% active;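 further: NT is the 2HG producing partner of a matched IDH1 knockdown line; 0% = DMSO-treated cells and -100% = media-only wells without cells; nearly all actives have a fitted effect of over 55% in size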
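Compounds were tested in concentration-response format on HT-1080-NT cells for 48 hours at 37 degrees C. Cell viability came from CellTiter-Glo luminescence; curves were classified by r2, response magnitude and activity.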
SW480 rerep: inducers of DNA re-replication in SW480 colon cancer cells; Potency, µM (highest dose often 46.1 µM), for inactives: at the highest dose re-replication activation, most hits filed as activators; 340,000 tested, 1.8% active; AID 624297; SW480 DNA re-replication, Hoechst DNA content imaging, 48 h; further: % of control where 0% means no effect; nearly all actives have a fitted effect of over 55% in size
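250 cells/well; 23 nL cpd via pin tool; 48 hr, 37 C, 5% CO2; Hoechst 40 min; imager read of total nuclear intensity, ex 405/em 500-530 nm.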
KB-3-1 tox: KB-3-1 parental cell cytotoxicity | Potency, µM (titrated, usually from 46.1 µM), usual class: cytotoxic | KB-3-1 viability, CellTiter-Glo ATP luminescence, 72 h | 400,000 tested, 1.4% active; further: on the % scale 0 is the no-effect control and ±100 the full control effect; nearly all actives have a fitted effect of over 60% in size
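KB-3-1 cells, DMEM (no phenol red) + 10% FBS; compound by pin transfer, 72 h, 37 °C. Readout: CellTiter-Glo luminescence after 10 min. Data normalized, curve-fitted.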
MCF10A rereplic: inducers of DNA re-replication in MCF 10A breast cells | 350,000 tested, 2.9% active | AID 624296 | MCF 10A DNA re-replication, Hoechst nuclear intensity, 48 h | Potency, µM (doses to about 46.1 µM), for the others: at the top dose activity, positive = re-replication, actives largely listed as activators; further: % of control where 0% means no effect; nearly all actives have a fitted effect of over 50% in size
HT1080 IDH1KD tx: kills HT-1080 cells with IDH1 knockdown; HT-1080 IDH1 knockdown viability, ATP luminescence, 48 h; Potency, µM (doses to about 46.1 µM), for inactives: at the highest dose activity, negative = toxicity, most hits filed as cytotoxic; 360,000 tested, 2% active;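 further: 0% = DMSO wells and -100% = cell-free medium wells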
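After a 2 h attachment period, IDH1KD HT-1080 cells took pin-transferred compound for 48 h at 37 °C; ATP-based luminescence after 10 min room-temperature reagent incubation reported viability.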
Active calls of the source: *; i = inactive; ? = inconclusive; · = not tested or not shown; ! = not confirmed by another sample; [ ] = dose if it differs, or a comment. The call rests on the fitted dose curve; in most records, active means well fitted curve in the direction sought with a large enough effect; inconclusive means small, poorly fitted or top-dose-only effect, or another doubt; inactive means no such curve, though single readings can be large; an effect the other way counts as inactive or inconclusive. Potency means the concentration at half of the fitted maximal effect.

SMILES	KB-V1 cytotox	HT1080NT lethal	SW480 rerep	KB-3-1 tox	MCF10A rereplic	HT1080 IDH1KD tx
Cc1ccc(OCc2nc3ccccc3n2CC(C)C)cc1	i	·	·	i	·	·
Cc1ccc(/C=N/n2cc(-c3ccccc3)[nH]c2=S)s1	i	-6%	18µM*	i	6%[9.22 µM]	1%
CCOc1cc(C)c(-c2onc(C(F)(F)F)c2-c2csc(C)n2)c(O)c1	13µM*	?	8%	?	?	?
CCCc1c(C(=O)N/N=C(\C)c2ccccn2)nnn1-c1nonc1N	?	?	·	5.8µM*	·	?
COc1ccc(CNc2nc3c(c(=O)[nH]c(=O)n3C)n2Cc2ccccc2C)cc1	?	-16%	-5%	i	23%	-3%
Brc1ccc(NCc2cccc3ccccc23)nc1	i	-4%	12%	i	?	-4%
CC1CCCC(C)N1C(=O)COC(=O)c1ccc[nH]c1=O (configuration not stated)	i	?	-12%	i	0%	16%
CC(=O)Nc1ccc(S(=O)(=O)NC2CCCCCC2)cc1	i	-5%	-6%	i	22%	-6%
CCOc1cccc(C2C=C(c3ccc4c(c3)OCO4)NC(c3ccc(Cl)cc3)N2)c1O (configuration not stated)	i	·	·	10µM*	·	·
O=C1c2c(-c3ccc(Br)cc3)noc2CCN1Cc1cn(Cc2cccnc2)nn1	23µM*	-18%	·	?	·	-7%
Cc1ccc(NC(=O)CN(C)C(=O)Cn2ncc(Cl)c(Cl)c2=O)cc1	?	?	?	?	3.3µM*	21µM*
O=C(Nc1ccc2snnc2c1)Nc1cccc2ccccc12	?	?	-4%	21µM*	?	?
CCCNC(=S)Nc1ccc(Cl)cc1C	i	14%	-4%	i	?	16%
CNc1ccc(Br)cc(C(=O)/C=C/c2ccc(Cl)cc2Cl)c1=O	?	?	?	?	4.6µM*	21µM*
COc1cccc(NC(=O)c2ccc(NC(=O)C(C)(C)C)cc2)c1	23µM*	-1%	-134%	i	-6%	-10%
CCc1ccc(S(=O)(=O)/N=C2\C=C(Nc3cccc(C(=O)O)c3)C(=O)c3ccccc32)cc1	i	8.2µM*	115%	i	?	7.3µM*
N/C(=N\OC(=O)C12CC3CC(CC(C3)C1)C2)c1ccncc1	i	-4%	-8%	i	?	-16%
O[C@H]1C[C@H](c2ccccc2)N(Cc2cccs2)C[C@@H]1n1cc(-c2ccc(F)cc2)nn1	?	23µM*	·	?	·	18µM*
CCCCOc1ccccc1C1CC(=O)NC2=C1C(=O)CCC2 (configuration not stated)	?	2.3µM*	?	?	4.1µM*	1.6µM*
COC(=O)C(=C/C(C)=C/c1cccnc1)C(=O)OC	?	-25%	?	?	8.2µM*	-11%
O=C1N(c2ccccc2)C[C@@H]2C[C@@H](c3cccs3)N3CCC[C@@]123	i	5%	21%	i	5.8µM*	-3%
CCOc1ccc2[nH]c(=O)c(C(c3nnnn3C3CCCCC3)N3CCN(C)CC3)cc2c1 (configuration not stated)	i	-7%	-5%	i	2%	-11%
CC(C)CN(C(=O)COC(=O)C12CC3CC(CC(O)(C3)C1)C2)c1c(N)n(Cc2ccccc2)c(=O)[nH]c1=O	i	14%	·	i	·	10%
COc1ccc(-n2c(/C=C(\C)O)nc(=O)c3c(C)cc(C)nc32)cc1	7.3µM*	-1%	0%	i	2%	4%
COc1cc2c3nnc(-c4ccc(F)cc4)c-3cn(Cc3cccc(C)c3)c2cc1OC	i	-11%	21µM*	?	?	-7%
SMILES	KB-V1 cytotox	HT1080NT lethal	SW480 rerep	KB-3-1 tox	MCF10A rereplic	HT1080 IDH1KD tx
CC(=O)Nc1ccc(S(=O)(=O)NCc2csc(-c3cccnc3)n2)cc1	i	-2%	1%	i	2%	-3%
O=C1/C(=C\c2cccc([N+](=O)[O-])c2O)SC(=S)N1Cc1ccccc1	i	-17%	2%	?	14%	0%
CC(=O)c1ccc(N2CCN(C(=O)COc3ccc4c(c3)CCC4)CC2)cc1	i	-1%	-6%	i	-31%	3%
Cc1ccc(C)c(N2CCN(C(=O)C3CCN(c4nc(C)cc(C)n4)CC3)CC2)c1	3.7µM*	?	1%	?	3%	?
Cc1noc(C)c1COc1ccccc1C(=O)NCCc1ccccc1	?	0%	-8%	i	5%	6%
CCCn1nc2cc(C(=O)NC3CCc4ccccc43)ccc2c1OCC (configuration not stated)	i	11%	0%	i	-8%	12%
O=C1c2c(-c3ccc(Br)cc3)noc2CCN1Cc1cn(-c2ccccc2)nn1	?	?	·	?	·	-25%
COc1ccc(OC)c(NC(=O)CSC2=C(C#N)C(c3ccco3)C3=C(CCCC3=O)N2)c1 (configuration not stated)	i	-3%	16µM*	i	?	7%
CC1(C(=O)Nc2cnc3ccccc3c2)CCN1C(=O)c1ccccc1CCc1ccccc1 (configuration not stated)	18µM*	?	·	?	·	?
COc1cccc(NC(=O)CSc2nc3c(sc4ccccc43)c(=O)n2CCCN2CCCC2)c1	i	-12%	?	i	18µM*	-9%
COc1ccc(N2C(N)=NC(N)=NC2(C)C)cc1	i	9.2µM*	4%	?	?	8.2µM*
Cc1ccc(-n2c(O)c(C=Nc3cc(C)on3)c3ccccc3c2=O)c(C)c1	?	-13%	·	?	26%	-11%
N#Cc1c(-c2ccccc2)cc(-c2cccs2)nc1SCC(=O)O	i	-4%	-2%	i	29%	-9%
Cn1c(=NC(=O)CN2C(=O)C3CC=CCC3C2=O)sc2ccccc21 (configuration not stated)	5.2µM*!	14%	-1%	i	8%	14%

Source: PubChem BioAssay
